Assay outcomes (PubChem BioAssay)
The list is not random: actives were taken first. Their share in the collection is about 7.3%.
SNCA viab count – cell viability loss counter-screen | HEK-293-SNCA-luc viability, GF-AFC fluorescence, 24 h | Potency, µM (highest dose often 57.1 µM), actives largely listed as cytotoxic | actives 0.12% (n = 150,000) | AID 1671193; further: nearly all actives have a fitted effect of over 30% in size
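HEK-293-SNCA-luc cells (1500/well) plated 24 h, then exposed 24 h to a dilution series; GF-AFC added 30 min at 37C, fluorescence 405/540 nm; normalised to medium-only and DMSO wells, Hill fit.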
SNCA expr inh – SNCA gene expression inhibition; HEK-293 SNCA-luciferase knock-in, luminescence, 24 h; Potency, µM (titrated, usually from 57.2 µM), actives largely listed as inhibitors; actives 0.17% (n = 140,000); further: nearly all actives have a fitted effect of over 45% in size
HEK293 tox – HEK 293 cell cytotoxicity; Potency, µM (highest dose often 115 µM), hits mostly inhibitors; HEK 293 viability, ATP luminescence (CellTiter-Glo), 48-72 h; AID 1345083; actives 6.6% (n = 94,000); further: nearly all actives have a fitted effect of over 60% in size
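250 HEK 293 cells/well; compound by pintool; incubated 48 or 72 hr at 37 degree Celsius; CellTiter-Glo added, 10 min RT, luminescence imaged.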
Luciferase inh – blocks purified firefly luciferase enzyme activity | actives 2.5% (n = 76,000) | Potency, µM (top dose mostly 115 µM), hits mostly inhibitors | purified P. pyralis luciferase, luminescence, biochemical; further: nearly all actives have a fitted effect of over 65% in size
Target sequence (P08659 whole entry, looked up): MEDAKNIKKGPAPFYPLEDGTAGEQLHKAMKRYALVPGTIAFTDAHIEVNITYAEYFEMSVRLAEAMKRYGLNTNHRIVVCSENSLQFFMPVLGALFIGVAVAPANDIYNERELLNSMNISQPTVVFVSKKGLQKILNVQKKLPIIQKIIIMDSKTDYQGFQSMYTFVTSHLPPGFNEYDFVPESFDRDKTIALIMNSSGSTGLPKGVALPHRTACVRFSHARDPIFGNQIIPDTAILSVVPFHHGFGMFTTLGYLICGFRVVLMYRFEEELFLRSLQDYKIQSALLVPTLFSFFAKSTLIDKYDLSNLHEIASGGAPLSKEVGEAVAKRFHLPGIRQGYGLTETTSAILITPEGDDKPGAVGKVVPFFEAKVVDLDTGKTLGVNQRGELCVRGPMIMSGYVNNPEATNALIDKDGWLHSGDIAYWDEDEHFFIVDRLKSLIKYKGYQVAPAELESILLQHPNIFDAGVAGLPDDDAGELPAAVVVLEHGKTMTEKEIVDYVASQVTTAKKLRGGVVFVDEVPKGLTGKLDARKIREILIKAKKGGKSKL
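FLuc 10nM, D-luciferin 10uM, ATP 10uM, Mg acetate 10mM, Tris acetate pH 7.5, Tween/BSA; cpd qHTS; enzyme added last; CCD luminescence.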
3T3 cytotox – cytotoxic compounds in NIH 3T3 cells | actives 4.3% (n = 94,000) | Potency, µM (doses to about 96.7 µM), actives largely listed as inhibitors | NIH 3T3 viability, CellTiter-Glo ATP luminescence, 48-72 h | AID 1345082; further: nearly all actives have a fitted effect of over 55% in size
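ATP-dependent luminescence (CellTiter-Glo) served as the viability signal for NIH 3T3 cells treated with compound for 48 or 72 hr at 37 °C.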
IP6K1 inhibitor – IP6K1 kinase inhibition; activity change, % (series mostly up to about 58 µM); Q92551; IP6K1 kinase, ADP-Glo luminescence, 2 h; hits give low values; actives 0.81% (n = 140,000); in the data active means activity change below about -25%
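ADP-Glo luminescence measures ADP made by human IP6K1 during a 2 h RT reaction with ATP/IP6 (mix at 1.3 mM/130 uM); top library doses 57.5 and 19.1 uM final.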
Hits are given with their value; [ ] = dose if it differs, or a comment. Unless noted, the call rests on the fitted dose curve; in most records, active means well fitted curve in the direction sought with a large enough effect; inconclusive means small, poorly fitted or top-dose-only effect, or another doubt; inactive means no such curve, though single readings can be large; an effect the other way counts as inactive or inconclusive.

COc1ccc(OC)c(S(=O)(=O)N2CC(N3CC(C(=O)N4CCCC4)CC3=O)C2)c1 (configuration not stated) was read as SNCA viab count inactive, SNCA expr inh inactive, HEK293 tox inactive, 3T3 cytotox inactive and IP6K1 inhibitor inactive.
O=C(CCC1CCCC1)N1CCC2(CC1)CC(N(Cc1ccc(F)cc1)C1CC1)CCO2 (configuration not stated) was read as SNCA viab count inactive, SNCA expr inh inactive, HEK293 tox inconclusive, Luciferase inh inactive, 3T3 cytotox inconclusive and IP6K1 inhibitor inactive.
`Cc1nn(CCC#N)c(C)c1[C@@H]1C=C[C@@H](NS(=O)(=O)c2cccs2)C1` gave SNCA viab count inactive, SNCA expr inh inactive, HEK293 tox inactive, Luciferase inh inactive, 3T3 cytotox 45µM and IP6K1 inhibitor inactive.
CCCN(C)c1nccnc1OC1CCN(C(=O)c2ccc(OC)cc2)C1 (configuration not stated) was read as SNCA viab count inactive, SNCA expr inh inactive, HEK293 tox 44.7µM, Luciferase inh 39.8µM, 3T3 cytotox inactive and IP6K1 inhibitor inactive.
NCc1ccccc1-c1ccc(OC(F)(F)F)cc1 was read as SNCA viab count inactive, SNCA expr inh inactive, HEK293 tox 56.2µM, 3T3 cytotox inconclusive and IP6K1 inhibitor inactive.
COC(=O)CNC(=O)C1CCCCN1Cc1ccc(-c2ccsc2)cc1 (configuration not stated) was read as SNCA viab count inactive, SNCA expr inh inactive, HEK293 tox inconclusive, 3T3 cytotox inconclusive and IP6K1 inhibitor inactive.
For COCCc1noc(C2Cc3ccccc3N2C(=O)Nc2ccc(C)c(C)c2)n1 (configuration not stated) the results were SNCA viab count inactive, SNCA expr inh inactive, HEK293 tox inconclusive, Luciferase inh inconclusive, 3T3 cytotox inactive and IP6K1 inhibitor inactive.
Screening OC[C@@H]1CNC[C@H]1C1CCN(Cc2cccc(Cl)c2F)CC1 returned SNCA viab count inactive[12.5 µM], SNCA expr inh inactive, HEK293 tox inconclusive, Luciferase inh inactive, 3T3 cytotox inconclusive and IP6K1 inhibitor inactive.
Screening CCC(C)NC(=O)c1ccc(-c2ccc(OC)nn2)cc1 (configuration not stated) returned HEK293 tox inconclusive, 3T3 cytotox inactive and IP6K1 inhibitor inactive.
CN(CC#N)C(=O)c1cc(-c2cccc(C(F)(F)F)c2)nc2c1cnn2C was read as HEK293 tox inconclusive, 3T3 cytotox inconclusive and IP6K1 inhibitor inactive.
Screening COc1cccc(NC(=O)Cn2c(-c3cccc(Cl)c3)nc(C)c(CCO)c2=O)c1 returned SNCA viab count inactive, SNCA expr inh inconclusive, HEK293 tox 79µM, Luciferase inh inactive, 3T3 cytotox inconclusive and IP6K1 inhibitor inactive.
Screening CC1CCCN1C(=O)c1cn2cc(-c3cccc(Cl)c3)n(CC3CC3)c(=O)c2n1 (configuration not stated) returned SNCA viab count inactive, SNCA expr inh inconclusive, HEK293 tox inconclusive, Luciferase inh inactive, 3T3 cytotox 25µM and IP6K1 inhibitor inactive.
For COc1ccccc1-c1cn2c(n1)CO[C@@H](CNC(=O)c1ccc(Cl)cc1)C2 the results were SNCA viab count inactive, SNCA expr inh inconclusive, HEK293 tox 100µM, Luciferase inh inactive, 3T3 cytotox inconclusive and IP6K1 inhibitor inactive.
Cc1ccc(NC(=O)Cn2c(-c3ccc(F)cc3)nc(C)c(CCO)c2=O)c(C)c1 was read as SNCA viab count inactive, SNCA expr inh inactive, HEK293 tox inconclusive, Luciferase inh inactive, 3T3 cytotox inactive and IP6K1 inhibitor inactive.
For Cc1nc2ccc(C(=O)NCc3cccnc3Oc3ccccc3C)cc2[nH]1 the results were SNCA viab count inactive, SNCA expr inh inconclusive, HEK293 tox inconclusive, Luciferase inh inactive, 3T3 cytotox 50µM and IP6K1 inhibitor inactive.
CCOc1ccc(CC(=O)NCCn2ccn3nc(-c4ccc(C)cc4C)cc3c2=O)cc1 was read as SNCA viab count inactive, SNCA expr inh inactive, HEK293 tox inconclusive, Luciferase inh 25µM, 3T3 cytotox inconclusive and IP6K1 inhibitor inactive.
CNC(=O)c1cc(C2CC2)nc2c1c(C1CCCN1C(=O)c1ccccc1)nn2C (configuration not stated) was read as HEK293 tox inactive, 3T3 cytotox inactive and IP6K1 inhibitor inactive.
CC(C)Oc1cc(-c2ccc(C(C)N3CCOCC3)cc2)nc(N)n1 (configuration not stated) was read as SNCA viab count inactive, SNCA expr inh inactive, HEK293 tox inconclusive, Luciferase inh 35.5µM, 3T3 cytotox inconclusive and IP6K1 inhibitor inactive.
`O=C(NCCc1ccccc1)N1CCC(c2noc(-c3ccccc3)n2)C1` (configuration not stated) gave SNCA viab count inconclusive, SNCA expr inh inconclusive, HEK293 tox inconclusive, Luciferase inh inactive, 3T3 cytotox inconclusive and IP6K1 inhibitor inactive.
Screening COCCNC(=O)c1ccc(-c2ccc(N3CCCCC3)nc2)cc1 returned SNCA viab count inactive, SNCA expr inh inactive, HEK293 tox inconclusive, Luciferase inh inconclusive, 3T3 cytotox inactive and IP6K1 inhibitor inactive.
For COCCn1nnnc1C1CC2(CCOCC2)C(=O)N1Cc1ccc(Cl)cc1 (configuration not stated) the results were SNCA viab count inactive, SNCA expr inh inactive, HEK293 tox inactive, Luciferase inh inactive, 3T3 cytotox inactive and IP6K1 inhibitor inactive.
Screening COc1cccc(-c2ccc(CN3CCCC(N[S+](=O)([O-])c4ccc(C)cc4)C3)cc2)c1 (configuration not stated) returned SNCA viab count inconclusive, SNCA expr inh inactive, HEK293 tox 28µM, 3T3 cytotox inconclusive and IP6K1 inhibitor inactive.
Screening COc1ccc(-c2nc(C)nc3c2CN(C(=O)C2CCCC2)CC3)cc1 returned SNCA viab count inactive, SNCA expr inh inactive, HEK293 tox inactive, 3T3 cytotox inconclusive and IP6K1 inhibitor inactive.
Cc1ccc(-c2ccccc2CN2CCN([S+](=O)([O-])c3cccs3)CC2)cc1Cl was read as SNCA viab count inconclusive, SNCA expr inh inactive, HEK293 tox inconclusive, 3T3 cytotox inactive and IP6K1 inhibitor inactive.
O=C(NCc1ccccc1)c1ccc(-c2ccc(N3CCSCC3)nc2)cc1 was read as SNCA viab count inactive, SNCA expr inh inactive, HEK293 tox inconclusive, Luciferase inh inactive, 3T3 cytotox inconclusive and IP6K1 inhibitor inactive.
O=C(Cc1cccnc1)N1CCCC(c2ccccc2)(c2ccccc2)C1 was read as SNCA viab count inactive, SNCA expr inh inactive, HEK293 tox 44.7µM, Luciferase inh inactive, 3T3 cytotox inactive and IP6K1 inhibitor inactive.
Screening O=C(c1cn[nH]c1-c1ccc(F)cc1)N1CCC(OCCOc2ccccc2)CC1 returned SNCA viab count inactive, SNCA expr inh inactive, HEK293 tox 50µM, 3T3 cytotox inconclusive and IP6K1 inhibitor inactive.
For CC(=O)NCCC(=O)N1CCOc2c(O)cc(-c3cccc(Cl)c3)cc2C1 the results were SNCA viab count inactive, SNCA expr inh inactive, HEK293 tox inconclusive, Luciferase inh inactive, 3T3 cytotox inactive and IP6K1 inhibitor inactive.
